Data taken from ChEMBL document CHEMBL3988442, “University of Dundee, Small-Polar-MMV Screening Library” (2021).
Out of some 48,000 compounds screened, about 13,000 (27%) showed an effect of 50% or more. The list shows a part of the results.

Tested on: Wolbachia pipientis
Experiment: Anti-Wolbachia Cell-Based Screen
Assay type: functional
Parameters: scale not given: in the data most compounds retested in dose-response had high values
Details: 5 µM

Row | Structure (SMILES) | Percent Effect [%]
1 | COCCN1C[C@@H]2OCCN(c3ccnc(N(C)C)n3)[C@@H]2C1 | 104.4
2 | Cc1cccc(CN2C(=O)CCC23CCNCC3)n1.O=C(O)C(F)(F)F.O=C(O)C(F)(F)F | 115.6
3 | c1c[nH]c2nc(C3CCNCC3)nc-2c1 | 118.5
4 | CCN1CCN(C(=O)COc2ccc(CN(C)S(C)(=O)=O)cc2)CC1 | -1.123
5 | COc1cc(N2CC[C@@H]3[C@@H](CC2)OCCN3CC2CC2)ncn1 | 103
6 | O=C(O)C(F)(F)F.c1cnc(NC[C@@H]2CCC[C@@H]3CN(Cc4cccnc4)C[C@@H]32)nc1 | -1.894
7 | Cc1[nH]c2c(F)cccc2c1CC(=O)N1CCN(C2CCSCC2)CC1 | -2.752
8 | COc1cc(N2C[C@H]3CCN(CCN4CCCC4)C[C@H]3C2)ncn1.O=C(O)C(F)(F)F.O=C(O)C(F)(F)F | -9.875
9 | O=C(O)C(F)(F)F.O=C(O)C(F)(F)F.c1ccc(N2CCC3(COCCN(Cc4cccs4)C3)C2)nc1 (centres undefined) | 103.3
10 | Cc1ccc2c(n1)N(C)CCN(Cc1cnn(C)c1)C2 | 75.85
11 | CN1CCN(Cc2ccoc2)Cc2cccnc21 | -15.03
12 | CC(C)N1CCC2(CC1)C(=O)N(c1cccnc1)c1ccc(F)cc12.Cl | -1.595
13 | O=S1(=O)N(c2ccccc2)C[C@@H](O)[C@]12CCNC2 | 103.1
14 | Cc1cccc(CN2CC[C@@H]3[C@@H]2CCN3C(=O)Cc2ccsc2)n1.O=C(O)C(F)(F)F.O=C(O)C(F)(F)F | 119.7
15 | CN(C)CCOCc1cncc2c1CCN(C1CCOC1)C2.O=C(O)C(F)(F)F.O=C(O)C(F)(F)F.O=C(O)C(F)(F)F (centres undefined) | 106.1
16 | O=C(O)C(F)(F)F.O=C(O)C(F)(F)F.c1cncc(COCC2CC[C@H]3[C@H]2OCCN3Cc2ccoc2)c1 (some centres undefined) | 109.4
17 | Cc1cc(CN2CC[C@H]3C[C@@H](c4nc(C5CC5)cs4)O[C@@H]3C2)no1 | 106.4
18 | COCCn1c(C(=O)NCc2n[nH]c(C)n2)cc2ccccc21 | -4.273
19 | O=C(O)C(F)(F)F.O=C(O)C(F)(F)F.c1cncc(CO[C@H]2CN(Cc3ccco3)[C@@H]3COC[C@H]23)c1 | 97.44
20 | Cc1ccccc1CC(=O)N1C[C@@H](O)[C@H](N2CCOCC2)C1 | 153.4
21 | CCS(=O)(=O)N1CCc2c(COCCN(C)C)cncc2C1.O=C(O)C(F)(F)F.O=C(O)C(F)(F)F | 97.71
22 | COc1ccc(CN2C[C@H]3CN(c4cncnc4)C(=O)[C@H]3C2)cc1.O=C(O)C(F)(F)F | -6.592
23 | O=C(Cc1csc(-c2ncccn2)n1)N1CCN2CCCCC2C1 (centres undefined) | 6.768
24 | O=C1[C@H]2CN(Cc3ccoc3)C[C@@H]2CCN1Cc1cccnc1 | -2.353
25 | COc1ncccc1CN1CC[C@H]2O[C@H](c3nnc(C)o3)CC[C@H]21 | -0.9405

Row | Structure (SMILES) | Percent Effect [%]
26 | O=S1(=O)CCC(n2cc(C3=CCN(CCn4cccc4)CC3)cn2)C1 (centres undefined) | -6.845
27 | O=C(O)C(F)(F)F.O=C(O)C(F)(F)F.c1ccc(O[C@@H]2CO[C@@]3(CCCN(CC4CCOCC4)C3)C2)nc1 | -10.07
28 | Cc1nc(C2(NCC(=O)NCc3cccs3)CCCCC2)no1 | 113.6
29 | CC(=O)N1C[C@H]2CNC[C@@]2(C(=O)NCCNc2ccncc2C)C1 | -5.626
30 | Cc1cccc(CNC(Cc2ccsc2)c2nccs2)n1 (centres undefined) | 152.6
31 | c1ccc(-c2cc(CN3C[C@H]4CC[C@H]3C4)on2)cc1 | 0.1259
32 | Cc1cnc(N2CCOC3(CCCN(C)C3)C2)nc1.O=C(O)C(F)(F)F (centres undefined) | -2.261
33 | c1ccc2c(c1)CCC21CN(CCc2ccncc2)CCO1 (centres undefined) | -6.517
34 | Cc1oc(-c2ccco2)nc1CC(=O)N1CCN(CC(C)(C)O)CC1 | -7.111
35 | Cc1noc([C@H]2C[C@H]3OCC[C@H]3N(Cc3ccncc3)C2)n1 | 9.305
36 | CS(=O)(=O)N1CCN(CC2CC2)c2ncccc2C1 | 6.456
37 | O=C(O)C(F)(F)F.OCCN1CCOC2(CCCN(c3ncc(F)cn3)C2)C1 (centres undefined) | 13
38 | CCN1C[C@H]2[C@@H](C1)N(c1ncc(F)cn1)CC[C@H]2OC.O=C(O)C(F)(F)F.O=C(O)C(F)(F)F | 2.548
39 | O=C(c1ccc2c(c1)OCO2)N1CCC(C(=O)O)(c2ccccc2)CC1 | 117.1
40 | CNS(=O)(=O)CC(=O)NC(C)Cc1ccccc1Br (centres undefined) | -19.16
41 | CN(C)C(=O)CN1CC[C@H]2[C@H]1CCN2c1ncccn1.O=C(O)C(F)(F)F.O=C(O)C(F)(F)F | -4.997
42 | CN(C)c1cc(C2CCCNC2)ccn1.Cl.Cl (centres undefined) | 113.5
43 | Cc1nn(C)c2ncc(S(=O)(=O)N3CCN4CCCC4C3)cc12 (centres undefined) | -0.5952
44 | CN(C)[C@@H]1CN(Cc2cnn(C)c2)[C@@H]2COC[C@H]12.O=C(O)C(F)(F)F.O=C(O)C(F)(F)F.O=C(O)C(F)(F)F | -10.13
45 | CCC1CNCc2cc3c(C)ccc(C)c3nc2O1 (centres undefined) | 108.6
46 | O=C(O)C(F)(F)F.O=S1(=O)NCC2(CCNCC2)COc2ccccc21 | -6.327
47 | Cc1ccc(CN2CCO[C@H]3[C@@H](OCc4cccnc4)CC[C@@H]32)o1.O=C(O)C(F)(F)F.O=C(O)C(F)(F)F | 111.1
48 | O=C1CO[C@H]2CN(C3CCOCC3)C[C@H]2N1Cc1ccncc1 | -21.59
49 | CS(=O)(=O)N1CCC(Nc2ccc(C#N)c(C(F)(F)F)c2)CC1 | -23.63
50 | COC[C@]12COC[C@H]1CN(Cc1ccc3ccccc3n1)C2.O=C(O)C(F)(F)F.O=C(O)C(F)(F)F | -16.09

Row | Structure (SMILES) | Percent Effect [%]
51 | Cc1csc([C@H]2C[C@H]3CN(Cc4cc(C)on4)CC[C@@H]3O2)n1.O=C(O)C(F)(F)F | 122.4
52 | O=C(O)C(F)(F)F.O=C(O)C(F)(F)F.O=C(O)C(F)(F)F.c1cc(CN2CCN3C[C@H](Oc4cncnc4)C[C@H]3C2)ccn1 | 106.9
53 | O=C(O)C(F)(F)F.O=C(O)C(F)(F)F.O=C(c1cccnc1)N1CCN2C[C@H](Oc3cncnc3)C[C@H]2C1 | -8.279
54 | CC(C)=CCN1C(=O)[C@H]2CC[C@@H]1CN(Cc1cccnc1N)C2 | 18.56
55 | CO[C@H]1CN(CC2CCOCC2)[C@@H]2CCCO[C@H]12.O=C(O)C(F)(F)F | 117.1
56 | Cc1oncc1C(=O)N[C@@H]1CN(CC2CC2)C[C@@H]2CCCO[C@@H]21.O=C(O)C(F)(F)F | 91.11
57 | CC(C)CN1C[C@H]2C[C@H](C(=O)NCc3cccnc3)[C@@H](C1)O2 | -10.23
58 | Clc1cc(CN2CCCN3CCCC3C2)c2ncccc2c1 (centres undefined) | -2.153
59 | Cc1ccc2c(c1)C(NC1CC1)CC21CCNCC1.Cl (centres undefined) | 121
60 | Cc1cc(CN2C[C@@H]3COC[C@]3(COCC(=O)N(C)C)C2)no1 | 104.2
61 | CC(C)N(C)C(=O)C1CCC2(CCNCC2)O1.Cl (centres undefined) | -5.93
62 | CCc1ncc(CN(CCc2ccccc2)Cc2cccs2)cn1.O=C(O)CC(O)(CC(=O)O)C(=O)O | 50.24
63 | CN(C)C(=O)CN1CCC2(CCCN(Cc3cccnc3)C2)C1=O.O=C(O)C(F)(F)F.O=C(O)C(F)(F)F (centres undefined) | -8.484
64 | COCCN1C[C@@H](C)[C@@]2(COCCN(C(=O)c3ccno3)C2)C1.O=C(O)C(F)(F)F | 2.349
65 | c1ccc(COC[C@H]2CC[C@H]3[C@H](CCN3Cc3ccco3)O2)nc1 | 102.6
66 | CCN(C)c1nccc(N2CCN[C@H]3CS(=O)(=O)C[C@H]32)n1 | -8.792
67 | CC[C@@H]1N(CC2CC2)CCC[C@]12CCC(=O)N2.O=C(O)C(F)(F)F | -18.87
68 | CN1CCN(c2ccc(F)cc2C(N)=O)CC1 | 129.8
69 | CCn1cc(CN2CCCN(C(=O)Cc3cccs3)CC2)cn1 | -6.845
70 | CCC1CCCCN1CCc1ccncc1 (centres undefined) | -22.38
71 | Cc1cccc(CN2C[C@@H]3OCCN(S(=O)(=O)N(C)C)[C@@H]3C2)n1 | 2.928
72 | Cc1cc(C)c(CNc2cnc3ccccc3n2)c(=O)[nH]1 | 10.07
73 | CC(Cn1ccnc1)NCc1ccc2nonc2c1 (centres undefined) | -7.482
74 | CCOCCNC1(c2ccc(Cl)cc2)CCOCC1 | -4.765
75 | COc1ccc(C2SCC(=O)Nc3ccsc32)cc1 (centres undefined) | 24.55

Row | Structure (SMILES) | Percent Effect [%]
76 | Cl.O=C(NCC(F)(F)F)C1=NOC2(CCCNC2)C1 (centres undefined) | 8.664
77 | Cc1nc(COC[C@@H]2CC[C@H]3NCC[C@H]3O2)cs1.Cl.Cl | 12.23
78 | CN(CCc1ccc(F)cc1)Cc1nc2c(cnn2C)c(=O)[nH]1 | 17.64
79 | Cc1noc(C)c1CN1CC[C@@H]2O[C@H](COCC(C)C)CC[C@@H]21.O=C(O)C(F)(F)F | 9.009
80 | CCC(O)CN1CCN(C(=O)Cc2cc(C)ccc2OC)CC1 (centres undefined) | 134
81 | Cc1cccc(CN2CC[C@H]3OCC[C@@]3(C(=O)N3CCCO3)C2)n1.O=C(O)C(F)(F)F.O=C(O)C(F)(F)F | 104.8
82 | O=C(O)C(F)(F)F.O=C(O)C(F)(F)F.O=C(O)C(F)(F)F.O=C1N(c2cccnc2)CCC12CCCN(Cc1cccnc1)C2 (centres undefined) | -3.646
83 | CCS(=O)(=O)N1CCN(CC2CC2)c2ncccc2C1 | 115
84 | COc1cc(CNCC(O)c2ccc(C)cc2)cc2c1OCCO2.Cl (centres undefined) | 4.109
85 | CC[C@H]1CN2CC[C@H]1C[C@@H]2CNC(=O)Nc1cc(OC)cc(OC)c1 | -7.573
86 | Cc1nc(N(C)C)nc2c1COCC21CCN(CC2CC2)C1.O=C(O)C(F)(F)F (centres undefined) | 103
87 | COc1cc(C2SCC(=O)Nc3ccsc32)cc(OC)c1O (centres undefined) | -0.1259
88 | COCCN1C(=O)CC[C@@H]2[C@@H]1CCN2Cc1c(C)noc1C.O=C(O)C(F)(F)F | 103.6
89 | N#CC1(c2ccccc2)CCN(C(=O)C2CCCN(CC(N)=O)C2)CC1 (centres undefined) | -8.527
90 | Cc1cnc(N2CCc3c(cnc(C)c3C(=O)O)C2)nc1.O=C(O)C(F)(F)F | -4.301
91 | O=C(O)C(F)(F)F.O=C(O)C(F)(F)F.O=C1NCC[C@]12CN(Cc1cccnc1)C[C@H]2c1ccccc1 | -5.552
92 | CCS(=O)(=O)NC[C@]12COC[C@H]1CN(Cc1ccccn1)C2.O=C(O)C(F)(F)F.O=C(O)C(F)(F)F | 3.316
93 | Nc1ncccc1CN1C[C@@H]2CC[C@H](C1)N(CC1CC1)C2=O | 7.202
94 | CC1CCN(C[C@H]2CN3CC[C@H]2C[C@@H]3CNC(=O)Nc2ccsc2)CC1 | 0.4847
95 | c1ccc(O[C@@H]2CC[C@H]3[C@H]2OCCN3Cc2ccsc2)nc1 | -6.73
96 | Fc1cccnc1N1CCC2(CNCCC2(F)F)C1 (centres undefined) | 8.279
97 | CCc1ccc(OCC(=O)N2CCN(CC)CC2)cc1 | -2.93
98 | Cc1noc(C)c1CN(C)C(=O)CN1CC(c2ccccc2)CC1=O (centres undefined) | -0.5183
99 | O=C1CO[C@H]2CN(C3CCOCC3)C[C@H]2N1Cc1ccccn1 | -4.247
